Experimental data reported in PubChem BioAssay AID1159506 (National Center for Advancing Translational Sciences (NCATS), 2015).
Whole data set: some 59,000 sequences, median the read-out near -0.00055, cut for the lowest 2% near -2. The sample as a whole holds a higher share of the lowest values than the screen did.

Assay: Identification of proteins required for the processing of the EWS-FLI1 nascent transcript;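 further: robust z of luciferase light less the median z of siRNAs with the same seed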
Settings: TC32 Ewing sarcoma NR0B1-luc vs CMV-luc (EWS-FLI1 target promoter against control promoter), 48 h; screened at 20 nM (by protocol)
In short: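 TC32 Ewing sarcoma cells carrying NR0B1-promoter or CMV-promoter luciferase reporters were reverse-transfected with single siRNAs at 20 nM, three per gene genome-wide. Luminescence was read after 48 h and normalized to non-targeting controls.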

Sequence	seed-corrected z-score
AUGGUGACAAUUGAACUCC against IGF1R	-1.36
UAGAGAGACAGGGUGCAGG against C1orf162	-2.87
UUCCUUCUUAGGUUUCUUC against LRRC59	0.83
UGCUCUUUUGCUUACGUGG against GAB1	-1.74
UUUGGUGAUAGGGUGCUCG against C5orf60	-3.47
AGAGCACUGAGUAGAAUGC against MFSD9	-1.44
ACCUUGAUGGUUUUUGAUG against LOC649294	0.0918
UUUUGGGUGUGGACCUUGC against NPFF	0.585
AAUGUUGACACGUCUCCUG against TOB1	0.235
AUAGCGAUUAUUCUCACAG against PDHA1	0.0331
UAGGUGAAGAUCUUGUUUC against COMMD10	-0.785
UACAGUAGCACUGCCCUGU against LAMA5	-2.69
UUAUUUAUUCCGUUCAUAU against UBE2V2	-3.25
UUCGAUUCCAAGCCUUACG against CCDC113	0.591
AAUGUCAUUGCUGCGGUCC against SH3KBP1	-0.331
AUGGUGAAGACGUAGUUGC against CACNA1H	-1.21
UUGUCUUUCCGGCUAAAGC against ZFP64	-1.36
UUGAGUCCAAUGUCCACUC against TBC1D9B	-0.454

Sequence	seed-corrected z-score
UAUCUGGUAUGCUACGUCC against CCDC7	0.683
UUAGGGCUUGGUAUAGAGG against ST18	0.568
UCUGGGAACACCCUCAGCA against GABRR2	-0.593
UGAGUUACAGGGACCGAAG against LINC00944	-0.148
UCAUUGAUCUAAAACGACC against PPFIA1	0.863
UCCAUGACGAAGCUGUUCU against SUV39H1	0.0817
UACUACACUAUUCUUCAGG against TADA1	-0.3
AAAGUCUCCAGUACGAUGU against MROH3P	1.9
UUCGAAUAGUAGAAAGUCG against ABCB5	0.0668
UCCGGAAUGUCGAUGCCCU against DUX5	-0.471
UCAAUCACACGUCUUAUGC against TRMT5	0.553
AUAGAUACUGGGAGGUUUG against UBE2J2	0.783
UAAUCUCCUUCUUUAGGUC against CNOT3	1.42
UCCAGUAGUAGUCUUCCAG against MAF	-2.92
AUCUUGGUCACUGGAGGCG against SFRP5	-3.64
AAAGAGGUACUCACAGGGC against LGR6	-0.878
AAACUGACAAGUAGACUGG against ANKRD27	-0.601
UCAGCAUCUUCCAUGAUAG against B3GNT4	-0.437
